What was measured:
Experiment in all cases: DAPPL (digital affinity profiling via proximity ligation, sequencing); 10 mM Tris-HCl pH 7.5, 50 mM NaCl, 1 mM DTT, 4% glycerol, room temperature, 30 min; GST-TFs on glutathione beads, 16-mer random dsDNA library, 0.1% formaldehyde crosslink after washing; high values mean tight binding
FEV = target: T1, FEV (Homo sapiens, UniProt Q99581 1-238); conditions: protein: recombinant; tags: N-terminal GST; dsDNA, one strand shown
T1 sequence: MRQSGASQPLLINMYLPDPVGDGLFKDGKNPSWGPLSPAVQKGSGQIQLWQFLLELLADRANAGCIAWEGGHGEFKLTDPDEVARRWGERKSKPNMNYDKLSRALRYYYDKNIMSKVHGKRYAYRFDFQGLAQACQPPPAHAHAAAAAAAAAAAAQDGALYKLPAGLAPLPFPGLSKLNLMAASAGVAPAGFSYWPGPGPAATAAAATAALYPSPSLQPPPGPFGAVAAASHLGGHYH
Method in brief: (§1)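 In yeast, human transcription factors were expressed with a GST fusion, then pulled down on glutathione beads and given DNA barcodes. Pooled with a tag-only sample, they were exposed to 200 nmole of a 16-mer random double-stranded DNA library (Tris/NaCl/DTT/glycerol buffer, room temperature, 30 min), washed, crosslinked with 0.1% formaldehyde, proximity-ligated using BsaI/T4 ligase for 1 h at 37 °C, PCR-amplified and read on an Illumina NextSeq500. Each hexamer's frequency of reads for a factor, divided by the matching frequency for the tag-only sample, gives the binding signal.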

ETV5 = ETV5 (Homo sapiens, UniProt P41161 1-510); conditions: protein: recombinant; tags: N-terminal GST; dsDNA, one strand shown
Chain of ETV5 (P41161 whole entry): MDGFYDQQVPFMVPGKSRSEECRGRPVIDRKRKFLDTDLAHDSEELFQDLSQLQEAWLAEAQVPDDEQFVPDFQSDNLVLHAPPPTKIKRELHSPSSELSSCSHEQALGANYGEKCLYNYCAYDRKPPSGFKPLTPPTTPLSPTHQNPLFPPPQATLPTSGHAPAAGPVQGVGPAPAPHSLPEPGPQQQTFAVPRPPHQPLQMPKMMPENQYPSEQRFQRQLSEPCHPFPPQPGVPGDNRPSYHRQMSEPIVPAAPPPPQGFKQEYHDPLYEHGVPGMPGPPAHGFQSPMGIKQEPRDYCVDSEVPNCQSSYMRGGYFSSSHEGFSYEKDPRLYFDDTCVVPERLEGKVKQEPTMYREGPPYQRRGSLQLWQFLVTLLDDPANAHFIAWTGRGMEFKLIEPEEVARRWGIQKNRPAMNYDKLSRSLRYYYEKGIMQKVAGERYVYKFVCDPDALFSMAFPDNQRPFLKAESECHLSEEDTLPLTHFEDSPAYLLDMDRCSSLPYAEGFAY
Method in brief: as §1

HSF1 = HSF1 (Homo sapiens, UniProt Q00613 1-529); conditions: protein: recombinant; tags: N-terminal GST; chain copies: 3; dsDNA, one strand shown
Chain of HSF1 (Q00613 whole entry): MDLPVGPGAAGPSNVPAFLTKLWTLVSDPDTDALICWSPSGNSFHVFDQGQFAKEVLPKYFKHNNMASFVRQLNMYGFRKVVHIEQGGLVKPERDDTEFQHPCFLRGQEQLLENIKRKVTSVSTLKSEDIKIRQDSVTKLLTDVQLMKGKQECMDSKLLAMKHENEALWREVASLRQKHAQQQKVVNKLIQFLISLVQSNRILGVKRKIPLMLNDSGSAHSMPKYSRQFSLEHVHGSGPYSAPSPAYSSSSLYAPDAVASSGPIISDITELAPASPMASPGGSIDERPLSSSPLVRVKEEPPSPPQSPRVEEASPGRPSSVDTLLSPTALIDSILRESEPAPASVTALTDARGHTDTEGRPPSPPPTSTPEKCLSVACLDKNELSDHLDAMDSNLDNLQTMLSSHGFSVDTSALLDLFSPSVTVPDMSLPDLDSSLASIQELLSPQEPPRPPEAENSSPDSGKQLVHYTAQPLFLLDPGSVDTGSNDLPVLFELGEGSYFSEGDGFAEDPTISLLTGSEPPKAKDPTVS
Method in brief: as §1

SPIC = target: T2, SPIC (Homo sapiens, UniProt Q8N5J4 1-248); conditions: protein: recombinant; tags: N-terminal GST; dsDNA, one strand shown
T2 sequence: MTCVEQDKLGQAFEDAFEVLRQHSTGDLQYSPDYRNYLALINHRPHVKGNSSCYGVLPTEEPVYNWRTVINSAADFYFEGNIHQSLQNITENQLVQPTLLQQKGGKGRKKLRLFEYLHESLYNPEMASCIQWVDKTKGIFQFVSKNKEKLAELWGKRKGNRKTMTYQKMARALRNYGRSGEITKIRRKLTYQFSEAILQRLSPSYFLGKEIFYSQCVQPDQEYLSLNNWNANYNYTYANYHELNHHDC
Method in brief: as §1

ELF4 = ELF4 (Homo sapiens, UniProt Q99607 1-663); conditions: protein: recombinant; tags: N-terminal GST; dsDNA, one strand shown
Chain of ELF4 (Q99607 whole entry): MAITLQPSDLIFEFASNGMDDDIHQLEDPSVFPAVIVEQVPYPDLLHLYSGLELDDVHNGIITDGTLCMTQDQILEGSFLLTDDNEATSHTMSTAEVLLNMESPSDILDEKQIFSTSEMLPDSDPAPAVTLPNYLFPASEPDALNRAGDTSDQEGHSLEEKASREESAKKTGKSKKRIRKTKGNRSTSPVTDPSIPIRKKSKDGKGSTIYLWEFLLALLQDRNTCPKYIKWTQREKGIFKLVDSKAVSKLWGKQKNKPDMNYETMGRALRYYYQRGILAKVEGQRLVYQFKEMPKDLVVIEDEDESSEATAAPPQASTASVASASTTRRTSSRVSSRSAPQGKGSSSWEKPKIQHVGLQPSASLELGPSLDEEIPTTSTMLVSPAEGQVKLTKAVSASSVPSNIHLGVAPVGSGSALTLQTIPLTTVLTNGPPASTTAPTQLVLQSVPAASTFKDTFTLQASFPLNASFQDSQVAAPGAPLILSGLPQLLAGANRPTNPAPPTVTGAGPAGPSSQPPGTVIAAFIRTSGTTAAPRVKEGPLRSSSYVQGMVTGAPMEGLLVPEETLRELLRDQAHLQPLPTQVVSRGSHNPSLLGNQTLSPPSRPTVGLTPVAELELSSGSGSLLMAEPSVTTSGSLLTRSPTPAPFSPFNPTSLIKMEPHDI
Method in brief: as §1

ELK4 = target: T3, ELK4 (Homo sapiens, UniProt P28324-2 1-405); conditions: protein: recombinant; tags: N-terminal GST; dsDNA, one strand shown
T3 sequence: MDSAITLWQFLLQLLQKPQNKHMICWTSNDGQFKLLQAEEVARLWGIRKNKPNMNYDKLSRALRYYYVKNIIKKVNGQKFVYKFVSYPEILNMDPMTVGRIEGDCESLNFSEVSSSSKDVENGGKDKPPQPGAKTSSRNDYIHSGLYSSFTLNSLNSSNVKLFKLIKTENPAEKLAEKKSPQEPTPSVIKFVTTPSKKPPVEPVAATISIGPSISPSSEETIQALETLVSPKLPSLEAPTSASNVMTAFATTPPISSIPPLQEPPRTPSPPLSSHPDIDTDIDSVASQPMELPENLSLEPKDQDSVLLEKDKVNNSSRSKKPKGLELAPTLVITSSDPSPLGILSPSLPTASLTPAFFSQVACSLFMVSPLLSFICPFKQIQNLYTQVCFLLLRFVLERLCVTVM
Method in brief: as §1

ETV2 = target: T4, ETV2 (Homo sapiens, UniProt O00321 1-342); conditions: protein: recombinant; tags: N-terminal GST; dsDNA, one strand shown
T4 sequence: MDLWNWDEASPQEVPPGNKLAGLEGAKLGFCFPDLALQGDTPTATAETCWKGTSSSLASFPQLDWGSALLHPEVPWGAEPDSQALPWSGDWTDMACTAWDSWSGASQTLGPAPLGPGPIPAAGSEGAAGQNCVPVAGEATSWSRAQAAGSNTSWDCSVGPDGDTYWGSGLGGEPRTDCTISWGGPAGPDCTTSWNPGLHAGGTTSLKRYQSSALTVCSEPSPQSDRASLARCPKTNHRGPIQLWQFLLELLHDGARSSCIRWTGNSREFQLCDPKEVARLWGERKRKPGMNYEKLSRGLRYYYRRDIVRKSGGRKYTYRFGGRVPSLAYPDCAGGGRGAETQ
Method in brief: as §1

ELF3 = target: T5, ELF3 (Homo sapiens, UniProt P78545 1-371); conditions: protein: recombinant; tags: N-terminal GST; dsDNA, one strand shown
T5 sequence: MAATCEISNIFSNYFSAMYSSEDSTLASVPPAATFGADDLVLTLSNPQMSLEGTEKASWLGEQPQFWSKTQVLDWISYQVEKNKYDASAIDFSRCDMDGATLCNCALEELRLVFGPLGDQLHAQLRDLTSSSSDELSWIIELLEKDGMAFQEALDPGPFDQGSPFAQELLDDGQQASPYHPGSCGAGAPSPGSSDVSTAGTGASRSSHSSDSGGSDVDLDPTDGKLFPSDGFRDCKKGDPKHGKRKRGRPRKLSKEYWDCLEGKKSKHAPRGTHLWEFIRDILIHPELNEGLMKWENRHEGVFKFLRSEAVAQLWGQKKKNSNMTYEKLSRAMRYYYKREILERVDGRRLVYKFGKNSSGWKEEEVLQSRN
Method in brief: as §1

CRX = CRX (Homo sapiens, UniProt O43186 1-299); conditions: protein: recombinant; tags: N-terminal GST; dsDNA, one strand shown
Chain of CRX (O43186 whole entry): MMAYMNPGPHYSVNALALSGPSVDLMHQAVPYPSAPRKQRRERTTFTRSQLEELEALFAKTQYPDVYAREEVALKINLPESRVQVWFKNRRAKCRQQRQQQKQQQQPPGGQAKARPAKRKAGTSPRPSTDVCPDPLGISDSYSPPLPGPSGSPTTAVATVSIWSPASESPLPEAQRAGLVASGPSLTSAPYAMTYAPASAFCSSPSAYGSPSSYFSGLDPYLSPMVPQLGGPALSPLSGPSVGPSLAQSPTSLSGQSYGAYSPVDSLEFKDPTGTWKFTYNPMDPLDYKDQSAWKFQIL
Method in brief: as §1

ETV1 = ETV1 (Homo sapiens, UniProt P50549 1-477); conditions: protein: recombinant; tags: N-terminal GST; dsDNA, one strand shown
Chain of ETV1 (P50549 whole entry): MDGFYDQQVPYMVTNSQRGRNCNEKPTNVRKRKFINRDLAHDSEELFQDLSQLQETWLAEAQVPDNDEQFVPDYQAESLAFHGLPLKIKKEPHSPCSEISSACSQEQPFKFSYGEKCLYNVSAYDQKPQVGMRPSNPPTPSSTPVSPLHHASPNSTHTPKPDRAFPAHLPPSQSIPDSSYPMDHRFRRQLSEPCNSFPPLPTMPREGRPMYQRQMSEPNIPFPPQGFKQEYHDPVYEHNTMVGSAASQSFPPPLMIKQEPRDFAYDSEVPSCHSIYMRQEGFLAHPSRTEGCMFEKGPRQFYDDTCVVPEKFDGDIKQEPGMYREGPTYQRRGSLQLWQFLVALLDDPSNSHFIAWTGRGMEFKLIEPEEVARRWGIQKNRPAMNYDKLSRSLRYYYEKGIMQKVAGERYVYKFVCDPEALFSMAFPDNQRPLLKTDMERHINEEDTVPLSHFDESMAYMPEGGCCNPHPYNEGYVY
Method in brief: as §1

ERF = target: T6, ERF (Homo sapiens, UniProt P50548 1-548); conditions: protein: recombinant; tags: N-terminal GST; dsDNA, one strand shown
T6 sequence: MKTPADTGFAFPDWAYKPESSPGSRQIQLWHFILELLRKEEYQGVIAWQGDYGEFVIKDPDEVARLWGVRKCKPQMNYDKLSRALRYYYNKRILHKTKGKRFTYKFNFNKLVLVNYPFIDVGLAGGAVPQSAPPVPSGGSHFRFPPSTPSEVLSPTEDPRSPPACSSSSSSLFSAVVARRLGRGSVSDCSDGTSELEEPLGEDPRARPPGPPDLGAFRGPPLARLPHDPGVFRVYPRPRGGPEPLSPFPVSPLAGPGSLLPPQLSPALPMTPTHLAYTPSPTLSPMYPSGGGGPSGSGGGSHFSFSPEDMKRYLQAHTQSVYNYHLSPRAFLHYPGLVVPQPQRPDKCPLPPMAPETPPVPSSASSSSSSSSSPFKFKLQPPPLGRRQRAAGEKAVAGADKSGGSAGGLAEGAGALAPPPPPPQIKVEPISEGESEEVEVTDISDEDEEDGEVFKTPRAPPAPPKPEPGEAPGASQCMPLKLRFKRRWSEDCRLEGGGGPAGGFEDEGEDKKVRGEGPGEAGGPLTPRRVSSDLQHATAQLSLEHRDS
Method in brief: as §1

ETV3L = target: T7, ETV3L (Homo sapiens, UniProt Q6ZN32 1-361); conditions: protein: recombinant; tags: N-terminal GST; dsDNA, one strand shown
T7 sequence: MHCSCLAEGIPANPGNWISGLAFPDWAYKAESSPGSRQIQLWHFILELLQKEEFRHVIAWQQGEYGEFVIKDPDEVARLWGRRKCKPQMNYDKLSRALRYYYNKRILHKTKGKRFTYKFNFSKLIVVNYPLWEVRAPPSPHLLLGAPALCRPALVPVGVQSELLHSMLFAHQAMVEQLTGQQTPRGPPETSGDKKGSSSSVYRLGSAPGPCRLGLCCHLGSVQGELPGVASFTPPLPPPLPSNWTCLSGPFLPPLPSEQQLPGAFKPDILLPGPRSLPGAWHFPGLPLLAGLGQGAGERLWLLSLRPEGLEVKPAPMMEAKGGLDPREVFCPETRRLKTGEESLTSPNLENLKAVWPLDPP
Method in brief: as §1

ETS2 = target: T8, ETS2 (Homo sapiens, UniProt P15036 1-469); conditions: protein: recombinant; tags: N-terminal GST; dsDNA, one strand shown
T8 sequence: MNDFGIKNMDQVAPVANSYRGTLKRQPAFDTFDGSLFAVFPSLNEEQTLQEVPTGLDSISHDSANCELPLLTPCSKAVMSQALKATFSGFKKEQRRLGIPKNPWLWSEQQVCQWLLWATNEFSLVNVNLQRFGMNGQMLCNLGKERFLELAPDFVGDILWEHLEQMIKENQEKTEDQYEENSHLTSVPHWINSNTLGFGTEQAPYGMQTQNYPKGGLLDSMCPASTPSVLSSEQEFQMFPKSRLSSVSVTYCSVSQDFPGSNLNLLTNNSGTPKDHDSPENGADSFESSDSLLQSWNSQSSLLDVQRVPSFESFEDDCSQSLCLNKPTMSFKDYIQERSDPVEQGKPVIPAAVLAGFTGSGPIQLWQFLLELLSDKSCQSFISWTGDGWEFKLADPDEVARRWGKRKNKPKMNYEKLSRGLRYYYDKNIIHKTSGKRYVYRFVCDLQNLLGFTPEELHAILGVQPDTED
Method in brief: as §1

SPDEF = target: T9, SPDEF (Homo sapiens, UniProt O95238 1-335); conditions: protein: recombinant; tags: N-terminal GST; dsDNA, one strand shown
T9 sequence: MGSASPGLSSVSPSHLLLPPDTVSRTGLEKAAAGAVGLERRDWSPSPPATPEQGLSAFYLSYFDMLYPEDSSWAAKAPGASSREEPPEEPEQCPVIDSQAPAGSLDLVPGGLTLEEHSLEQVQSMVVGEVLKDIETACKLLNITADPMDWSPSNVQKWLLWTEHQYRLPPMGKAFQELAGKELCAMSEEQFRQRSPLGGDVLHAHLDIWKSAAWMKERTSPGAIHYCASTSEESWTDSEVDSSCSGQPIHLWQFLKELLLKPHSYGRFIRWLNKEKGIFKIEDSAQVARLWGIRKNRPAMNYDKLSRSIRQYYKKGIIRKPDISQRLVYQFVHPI
Method in brief: as §1

ETV7 = target: T10, ETV7 (Homo sapiens, UniProt Q9Y603 1-341); conditions: protein: recombinant; tags: N-terminal GST; dsDNA, one strand shown
T10 sequence: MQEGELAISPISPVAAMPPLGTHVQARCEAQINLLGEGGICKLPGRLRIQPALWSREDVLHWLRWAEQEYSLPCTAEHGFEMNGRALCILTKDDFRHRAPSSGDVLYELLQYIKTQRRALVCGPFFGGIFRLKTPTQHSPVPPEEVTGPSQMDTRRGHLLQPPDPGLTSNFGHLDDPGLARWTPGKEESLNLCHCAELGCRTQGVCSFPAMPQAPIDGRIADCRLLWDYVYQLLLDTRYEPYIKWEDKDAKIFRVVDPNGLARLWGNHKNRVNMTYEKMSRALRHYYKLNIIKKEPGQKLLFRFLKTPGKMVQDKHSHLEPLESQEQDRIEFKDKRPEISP
Method in brief: as §1

ELF5 = target: T11, ELF5 (Homo sapiens, UniProt Q9UKW6-2 1-255); conditions: protein: recombinant; tags: N-terminal GST; dsDNA, one strand shown
T11 sequence: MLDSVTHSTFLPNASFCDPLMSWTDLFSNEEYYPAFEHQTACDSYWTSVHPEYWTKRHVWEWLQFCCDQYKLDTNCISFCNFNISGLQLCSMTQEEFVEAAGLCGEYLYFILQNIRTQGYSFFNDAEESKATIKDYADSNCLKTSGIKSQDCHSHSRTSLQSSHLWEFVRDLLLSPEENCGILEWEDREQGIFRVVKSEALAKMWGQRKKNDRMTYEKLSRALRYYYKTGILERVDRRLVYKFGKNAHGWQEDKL
Method in brief: as §1

ETV3 = target: T12, ETV3 (Homo sapiens, UniProt P41162-2 1-143); conditions: protein: recombinant; tags: N-terminal GST; dsDNA, one strand shown
T12 sequence: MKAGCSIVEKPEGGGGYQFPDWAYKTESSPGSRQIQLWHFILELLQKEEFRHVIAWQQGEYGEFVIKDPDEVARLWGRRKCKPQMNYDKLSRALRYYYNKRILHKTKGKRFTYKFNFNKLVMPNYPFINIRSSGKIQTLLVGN
Method in brief: as §1

ETV6 = ETV6 (Homo sapiens, UniProt P41212 1-452); conditions: protein: recombinant; tags: N-terminal GST; dsDNA, one strand shown
Chain of ETV6 (P41212 whole entry): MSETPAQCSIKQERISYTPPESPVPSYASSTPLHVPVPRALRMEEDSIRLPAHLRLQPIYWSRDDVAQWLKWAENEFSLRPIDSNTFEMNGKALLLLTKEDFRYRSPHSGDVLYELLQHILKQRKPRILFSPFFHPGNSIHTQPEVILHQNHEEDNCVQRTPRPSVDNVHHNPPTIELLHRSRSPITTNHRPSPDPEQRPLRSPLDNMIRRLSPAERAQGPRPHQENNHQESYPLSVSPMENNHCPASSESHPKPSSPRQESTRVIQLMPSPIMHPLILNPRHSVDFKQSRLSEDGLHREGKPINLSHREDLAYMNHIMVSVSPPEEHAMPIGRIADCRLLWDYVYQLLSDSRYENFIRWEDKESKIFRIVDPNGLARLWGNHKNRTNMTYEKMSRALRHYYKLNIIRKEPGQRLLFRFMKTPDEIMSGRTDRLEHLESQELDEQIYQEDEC
Method in brief: as §1

In the case of ATCACT, the binding signal (FEV) is reported as 1.25 fold enrichment (6-mer frequency, TF over GST control), the binding signal (ETV5) is reported as 1.2 fold enrichment (6-mer frequency, TF over GST control) and the binding signal (HSF1) is reported as 1.14 fold enrichment (6-mer frequency, TF over GST control). For the same sequence, the binding signal (SPIC) was 1.34 fold enrichment (6-mer frequency, TF over GST control), the binding signal (ELF4) was 1.23 fold enrichment (6-mer frequency, TF over GST control) and the binding signal (ELK4) was 1.45 fold enrichment (6-mer frequency, TF over GST control). For the same sequence, the binding signal (ETV2) was 1.29 fold enrichment (6-mer frequency, TF over GST control), the binding signal (ELF3) was 1.35 fold enrichment (6-mer frequency, TF over GST control) and the binding signal (CRX) was 1.29 fold enrichment (6-mer frequency, TF over GST control). For the same sequence, the binding signal (ETV1) was 1.2 fold enrichment (6-mer frequency, TF over GST control), the binding signal (ERF) was 1.16 fold enrichment (6-mer frequency, TF over GST control) and the binding signal (ETV3L) was 1.16 fold enrichment (6-mer frequency, TF over GST control). The binding signal (ETS2) was 1.22 fold enrichment (6-mer frequency, TF over GST control), the binding signal (SPDEF) was 1.22 fold enrichment (6-mer frequency, TF over GST control) and the binding signal (ETV7) was 1.26 fold enrichment (6-mer frequency, TF over GST control). The binding signal (ELF5) was 1.27 fold enrichment (6-mer frequency, TF over GST control), the binding signal (ETV3) was 1.15 fold enrichment (6-mer frequency, TF over GST control) and the binding signal (ETV6) was 1.28 fold enrichment (6-mer frequency, TF over GST control).

Source: publication PMC7862700, “An all-to-all approach to the identification of sequence-specific readers for epigenetic DNA modifications on cytosine”
